According to PubChem BioAssay (NCATS):
Records with an inconclusive call do not appear. Where a call stands in place of a potency, no number is given. Active and inactive are the calls of the source. The call rests on the fitted dose curve; in most records, active means well fitted inhibition curve with a large enough effect; inconclusive means small, poorly fitted or top-dose-only effect; inactive means flat fitted curve, though single readings scatter.

Key:
Test in all cases: qHTS profiling for inhibitors of Plasmodium falciparum proliferation (AID 504749); further: nearly all actives have a fitted effect of over 60% in size
Conditions in all cases: P. falciparum in erythrocytes, SYBR Green DNA, 72 h; series mostly up to 28.7 µM
CP286 = system: CP286
How it was run: (§1)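 SYBR Green fluorescence (ex 485 nm, em 535 nm) reports parasite DNA after 72 h compound exposure of infected red cells at 0.3% parasitemia, 2.5% hematocrit; signal normalized to 0.29 uM artemisinin and vehicle wells.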

CP291 = system: CP291
How it was run: as §1

CP297 = system: CP297
How it was run: as §1

CP305 = system: CP305
How it was run: as §1

CP315 = system: CP315
How it was run: as §1

CP325 = system: CP325
How it was run: as §1

CP329 = system: CP329
How it was run: as §1

CP335 = system: CP335
How it was run: as §1

DFO2036 = system: DFO2036
How it was run: as §1

DIV14 = system: DIV14
How it was run: as §1
Potency means the concentration at half of the fitted maximal effect.

Row | Compound | Potency (CP286) | Potency (CP291) | Potency (CP297) | Potency (CP305) | Potency (CP315) | Potency (CP325) | Potency (CP329) | Potency (CP335) | Potency (DFO2036) | Potency (DIV14)
1 | C1CCC(NC2CCCCC2)CC1 | inactive | inactive | inactive | inactive | inactive | inactive | inactive | inactive | inactive | inactive
2 | c1ccc(C2(c3ccccc3)CC2C2=NCCN2)cc1 (stereo not given) | – | inactive | inactive | inactive | inactive | inactive | inactive | inactive | inactive | –
3 | CCCCCCCCCC(CC)c1ccc(S(=O)(=O)O)cc1 (stereo not given) | inactive | inactive | inactive | inactive | inactive | inactive | inactive | inactive | inactive | inactive
4 | CCCCCCCCCCCCCCCC[N+](C)(C)C | 5.01 µM (active) | 13.5 µM (active) | 13.5 µM (active) | – | – | 12 µM (active) | 10.7 µM (active) | 8.49 µM (active) | – | 6.75 µM (active)
5 | CN1C2CCC1CC(OC(=O)c1cc(Cl)cc(Cl)c1)C2 (stereo not given) | inactive | inactive | – | inactive | inactive | inactive | inactive | inactive | inactive | –
6 | CC(=O)[O][Hg][c]1ccccc1 | 3.55 µM (active) | 4.26 µM (active) | 13.5 µM (active) | 4.26 µM (active) | – | 6.01 µM (active) | – | 5.36 µM (active) | 3.98 µM (active) | 4.78 µM (active)
7 | O=C(O)COc1ccccc1 | inactive | inactive | inactive | inactive | inactive | inactive | inactive | inactive | inactive | inactive
8 | CCCCc1ccc(C(=O)O)nc1 | inactive | inactive | inactive | inactive | inactive | inactive | inactive | inactive | inactive | –
9 | C#CC1(O)CCC2C3CCC4=CC(=O)CCC4(C)C3CCC21C (stereo not given) | inactive | inactive | inactive | inactive | inactive | inactive | inactive | inactive | inactive | inactive
10 | O=C(O)C(Cl)Cl | inactive | inactive | inactive | inactive | inactive | inactive | inactive | inactive | inactive | inactive
11 | NC1=NC(=O)N2CC12 (stereo not given) | – | – | inactive | – | inactive | inactive | inactive | – | – | inactive
12 | CC(=O)OCC1=C(C(=O)O)N2C(=O)[C@@H](N)[C@@H]2SC1 | inactive | inactive | inactive | inactive | inactive | inactive | inactive | inactive | – | inactive
13 | Cc1cc(O)ccc1Cl | inactive | inactive | inactive | inactive | inactive | inactive | inactive | inactive | inactive | inactive
14 | CC(C)NC(C)Cc1ccc(I)cc1 (stereo not given) | inactive | inactive | – | inactive | inactive | inactive | inactive | – | inactive | –
15 | CN(C)[C@@H]1C(=O)C(C(N)=O)=C(O)[C@@]2(O)C(=O)C3=C(O)c4c(O)cccc4[C@@](C)(O)[C@H]3[C@H](O)[C@@H]12 | – | inactive | – | inactive | inactive | inactive | inactive | – | – | inactive
16 | NC(=O)CN1CC(O)CC1=O (stereo not given) | inactive | inactive | inactive | inactive | inactive | inactive | inactive | inactive | inactive | inactive
17 | CCCN1CCC[C@H](c2cccc(O)c2)C1 | inactive | inactive | – | inactive | inactive | inactive | inactive | inactive | inactive | inactive
18 | COC(=O)[C@@H](N)CCCN=C(N)N[N+](=O)[O-] | inactive | inactive | inactive | inactive | inactive | inactive | inactive | inactive | inactive | inactive
19 | C[C@]12CCC(=O)C(O)=C1CC[C@@H]1[C@H]3CCC(=O)[C@@]3(C)CC[C@@H]12 | inactive | inactive | inactive | inactive | inactive | inactive | inactive | inactive | – | –
20 | CN[C@@H]1C[C@@H](c2ccc(Cl)c(Cl)c2)c2ccccc21 | 12.6 µM (active) | – | inactive | – | inactive | inactive | inactive | – | – | 5.36 µM (active)
21 | COC(=O)c1cncn1C(C)c1ccccc1 (stereo not given) | – | inactive | inactive | inactive | inactive | inactive | inactive | inactive | – | inactive
22 | O=[N+]([O-])c1ccc([As](=O)(O)O)cc1 | 7.94 µM (active) | 8.49 µM (active) | 10.7 µM (active) | 7.57 µM (active) | 12 µM (active) | 9.53 µM (active) | 12 µM (active) | 4.78 µM (active) | 5.01 µM (active) | 10.7 µM (active)
23 | COC(C)(C)CCCC(C)C/C=C/C(C)=C/C(=O)OC(C)C (stereo not given) | – | – | – | – | inactive | – | – | – | inactive | –
24 | Cc1ccc(Cl)c(O)c1 | inactive | inactive | inactive | inactive | inactive | inactive | inactive | inactive | inactive | inactive
25 | CC[N+]1(CCOC(=O)C(O)(c2ccccc2)c2ccccc2)CCCCC1 | inactive | inactive | inactive | inactive | inactive | inactive | inactive | inactive | inactive | inactive
26 | C=CCN1CC[C@]23CCCCC2[C@H]1Cc1ccc(O)cc13 (stereo not given in full) | inactive | inactive | inactive | inactive | inactive | inactive | inactive | inactive | inactive | inactive
